Assay outcomes: PubChem, National Center for Advancing Translational Sciences (NCATS)
An excerpt weighted towards active compounds, which were near 6.1% of everything screened.
D1 PAM = potentiators of human D1 dopamine receptor | P21728 | HEK293 TREx D1 cells, calcium flux, dopamine EC20 potentiation | potentiation, % at 10 µM | 360,000 tested, 0.036% active; in the data active = potentiation above about 30%
Target sequence (P21728 whole entry, looked up): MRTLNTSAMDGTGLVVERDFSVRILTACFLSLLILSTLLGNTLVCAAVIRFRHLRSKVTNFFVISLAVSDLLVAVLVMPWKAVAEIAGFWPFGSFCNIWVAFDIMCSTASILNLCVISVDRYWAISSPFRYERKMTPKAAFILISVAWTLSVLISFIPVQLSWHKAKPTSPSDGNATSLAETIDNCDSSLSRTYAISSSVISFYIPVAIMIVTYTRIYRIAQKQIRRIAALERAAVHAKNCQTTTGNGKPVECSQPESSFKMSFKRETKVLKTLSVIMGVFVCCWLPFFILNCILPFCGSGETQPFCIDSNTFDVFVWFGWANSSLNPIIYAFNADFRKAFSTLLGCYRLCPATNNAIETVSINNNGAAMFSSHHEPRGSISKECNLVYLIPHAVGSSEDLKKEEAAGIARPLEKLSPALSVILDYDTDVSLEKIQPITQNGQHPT
D1 ag = activates the human D1 dopamine receptor; AID 504660; HEK293 T-REx D1 cells, calcium flux, agonist mode; 360,000 tested, 1% active; activation, % at 2 µM; in the data active = activation above about 30%
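Inducible HEK293 T-REx D1 cells, force-coupled to calcium signalling, were plated at 4000 cells/well with tetracycline and held overnight at 30 C. After no-wash calcium dye loading, compound-evoked calcium rise over 180 s flagged agonists.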
D3 antag = D3 dopamine receptor (human) antagonism. P35462. D3R cells, DiscoveRx beta-arrestin luminescence, antagonist mode; hits give low values. max response, negative = inhibition, %. 360,000 tested, 2.5% active. AID 652054; in the data active = max response below about -50%; inconclusive = no clear call, values can overlap the other calls
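Cells expressing the human receptor were seeded at 1500 cells/well, incubated overnight at 37 degrees C in 5% CO2, then exposed to library compounds with dopamine controls for 90 minutes at 37 degrees C before luminescent detection.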
D1 antagonist = antagonists of human D1 dopamine receptor; P21728; activity change, negative = inhibition, % at 10 µM; HEK293 TREx D1 cells, calcium flux, dopamine EC80; hits give low values; 360,000 tested, 3.2% active; in the data active = activity change below about -30%
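Antagonism measured as reduced calcium response to an EC80 dopamine addition following 180 s compound pre-read; cells were inducible HEK293 Trex D1 plated overnight at 30 C, read kinetically at 1 cycle/sec.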
D3 ag = activates the human D3 dopamine receptor; P35462; D3R DiscoveRx beta-arrestin cells, luminescence, 90 min; max activation, %; 410,000 tested, 0.58% active; AID 652048; in the data active = max activation above about 30%
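Agonist-mode cell screen: cells plated at 1500/well and incubated overnight at 37 °C, then exposed to library compounds for 90 min at 37 °C. Detection reagent was added for 30–60 min at room temperature, and luminescence was read.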
A number is an active result; . = inactive; ? = inconclusive; / = no result shown.

SMILES | D1 PAM | D1 ag | D3 antag | D1 antagonist | D3 ag
Cc1ccc(SC(C)C(=O)Nc2ccc(S(=O)(=O)N3CCOCC3)cc2)cc1 (centres undefined) | . | 45.5 | . | . | .
COc1ccc(OC)c(NC(=O)C(OC(=O)CNC(=O)c2ccccc2)c2ccccc2)c1 (centres undefined) | . | . | / | . | /
CCc1ccccc1OC[C@@H](O)CN[C@H]1CCCc2ccccc21 | . | 97 | -53 | -52 | .
O=C(COC(=O)c1c2c(nc3ccccc13)/C(=C\c1cccs1)CCC2)Nc1ccccc1 | . | . | . | . | 38.2
O=C(NN=C1CCCCCC1)c1cc2ccccc2cc1O | . | . | . | . | .
O=C(CCNS(=O)(=O)c1ccc(Cl)cc1)N1CCCCCC1 | . | . | . | . | .
CC(C)CC(=O)Nc1nc2nc(-c3ccccc3)cc(=O)n2[nH]1 | . | . | / | . | .
COc1cc2c(cc1OC)C(c1cc(Br)ccc1O)N(C(C)=O)CC2 (centres undefined) | / | / | . | / | .
COc1ccc(S(=O)(=O)N(C(C)=O)c2ccc3oc(=O)sc3c2)cc1 | . | . | -59 | . | .
CC(OC(=O)c1ccc2c(c1)NC(=O)CS2)C(=O)c1ccc(F)cc1 (centres undefined) | / | / | . | / | .
CCN(CC(=O)Nc1ccccc1C(F)(F)F)C(=O)CCS(=O)(=O)c1ccc(Cl)cc1 | . | . | . | -30 | .
CCN(CC)CCCNC(=O)c1cc(-c2ccccc2)c(N2CCCCC2)s1 | . | . | ? | . | .
O=C(Cc1ccc(O)cc1)N/N=C/c1cccs1 | . | . | . | . | .
O=C(N/N=C/c1ccc2c(c1)OCO2)c1ccc2c(c1)OCO2 | . | . | . | . | .
Cc1cc(C)c(NC(=O)CN(CC(=O)O)CC(=O)O)c(C)c1Br | / | / | / | / | .
CC(=O)N1CCc2cc(Br)cc(S(=O)(=O)NCCCN3CCCC(C)C3)c21 (centres undefined) | . | . | -60 | . | .
O=C(NC(=S)Nc1nc(-c2ccccc2)cs1)c1cncc(Br)c1 | . | 37 | . | . | .
CCCCNC(=O)/C(=C\c1ccc([N+](=O)[O-])o1)NC(=O)c1ccccc1 | . | . | . | -39.1 | .
CCOC(=O)C1CCCN(C(=O)C2CCN(S(=O)(=O)c3cnc[nH]3)CC2)C1 (centres undefined) | . | . | . | -41.0 | .
CCC(c1nnnn1-c1ccc2c(c1)OCCO2)N1CCN(CCN2CCOCC2)CC1 (centres undefined) | / | / | . | / | .
CC(C)C[C@H]1CN([C@@H](Cc2ccc(O)cc2)CN2CCCC2CN2C(=S)NC[C@@H]2Cc2ccccc2)C(=S)N1CC1CCCCC1 (some centres undefined) | / | / | -50.8 | / | .
COc1ccc(-c2cc(C(=O)N3CCN(c4ccccn4)CC3)c3ccccc3n2)cc1 | . | . | . | . | 33
COc1cccc(OCC(O)CNC(=O)c2oc3ccc(C)cc3c2C)c1 (centres undefined) | . | . | . | . | .
N#Cc1nc(-c2ccccc2F)oc1NC1CCCCC1 | / | . | . | -34.2 | .
CCc1nc2c(OCCC3CCCCC3)cccn2c1N(C)C(=O)C(C)C | / | / | ? | / | .
SMILES | D1 PAM | D1 ag | D3 antag | D1 antagonist | D3 ag
CCCCn1nnnc1C1(C)CCC(=O)N1CCCn1ccnc1 (centres undefined) | / | / | -106 | / | .
O=C(NCCCN1CCOCC1)c1cccs1 | . | . | . | -35 | .
COP(=O)(OC)C(Nc1ccc([N+](=O)[O-])cc1)c1ccccc1 (centres undefined) | . | . | . | . | .
Cc1cccc(NC(=O)c2sc3nc4c(c(-c5cccs5)c3c2N)CN(C)CC4)c1 | . | . | . | -40.0 | .
COc1ccc(C(=O)/C(Br)=C\C(=O)O)cc1 | / | / | / | / | .
Cn1c(CN2CCCCC2)nc2cc(NS(=O)(=O)c3ccc(Cl)cc3)ccc21 | . | 52 | -65 | . | .
COc1ccc2cc(C#N)c(SCC(=O)N3CCCC3)nc2c1 | . | . | . | . | .
CC(C)(C)c1nc(CN2CCOCC2)ccc1O | . | . | . | . | .
CC(C)(C)n1nnnc1C(c1cccnc1)N1CCN(c2ccccn2)CC1 (centres undefined) | . | 30.9 | . | -60.4 | .
Cc1cc(C)n(-c2ccc(Cl)c(C(=O)Nc3ccc(OC(F)(F)F)cc3)n2)n1 | . | . | . | -36 | .
CCCN1C(=O)/C(=C/c2c(NCCCOCC)nc3c(C)cccn3c2=O)SC1=S | . | . | . | . | .
Cc1ccc(Sc2c(C)nn(C(C)(C)C)c2OC(=O)CC(C)C)cc1 | . | . | / | . | .
Cc1ccccc1NC(=O)c1cccc(N2C(=O)C3CCCCC3C2=O)c1 (centres undefined) | . | . | . | -30 | .
O=C(CSc1nc2c([nH]c3ccccc32)c(=O)n1-c1ccc(F)cc1)N1CCCCCC1 | . | . | / | . | 32.8
COc1ccc(Nc2nc3ccccc3c3nnc(C)n23)cc1Cl | . | . | / | . | .
CC1CN(C(=O)CCC(=O)NCCCN2CCN(Cc3ccccc3)CC2)c2cc(Cl)ccc2O1 (centres undefined) | . | . | -89.9 | . | .
C=CCc1ccc(OCCCCNC2CCCC2)c(OC)c1 | . | . | -69 | . | .
CCc1ccc(N(CC(=O)NCCc2ccccc2)C(=O)CCC(=O)Nc2ccccn2)cc1 | . | . | . | . | .
Cc1cc2c(c(=O)n1Cc1ccco1)C(c1cccnc1)C(C#N)=C(N)O2 (centres undefined) | . | . | . | . | .
COc1ccc(S(=O)(=O)Oc2ccc3ccccc3c2)cc1 | . | . | . | -39 | .
Cc1cc(Nc2ccccc2C(=O)O)ccc1Cl | / | / | / | / | .
Cc1ccc(C(=O)N2CCN(Cc3ccc4c(c3)OCO4)CC2)c(Cl)c1 | . | . | -86 | . | .
Cc1ccccc1C(=O)NNc1ccc(-c2csnn2)cc1 | . | . | . | . | .
CC(C)c1nn2c(=O)cc(COC(=O)c3cccc(NC(=O)COc4ccc(F)cc4)c3)nc2s1 | . | . | / | . | .
CCOc1ccc(C2C=C(c3ccccc3)Nc3nnnn32)cc1 (centres undefined) | . | . | . | . | .
OC(CNC1Cc2ccccc2C1)COc1ccc(F)cc1 (centres undefined) | . | . | -64.2 | . | .
Cc1ccc(C)c(NC(=O)CCN2CCN(c3ccccc3F)CC2)c1 | . | . | -64.1 | -37.6 | .
COc1ccc(Nc2c(CCc3ccccc3)nc3nc(C)cc(C)n23)cc1 | / | / | . | / | .
Cc1ccc(N(C)S(=O)(=O)c2cccc(C(=O)Nc3nc4ccccc4[nH]3)c2)cc1 | . | . | . | . | 42
